The source made the active and inactive calls.

We go through six compounds from PubChem BioAssay.

The test system of assay [1] is Plasmodium falciparum Sir2 (PF13_0152, Sir2A). Nature of the assay: Plasmodium falciparum Sir2A binding compounds – biochemical, small-molecule microarray, 635 nm fluorescence, primary screen (AID 1098).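 Further: score merges spot fluorescence intensity with its signal-to-noise ratio.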 The note with it: fluorescence 635 nm, higher = more signal.
Assay [2] is described as follows: probe aDKK1 binding to arrayed compounds – biochemical, biotinylated probe, 635/667 nm fluorescence, primary screen (AID 1099).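 Further: score merges 667nm spot fluorescence with signal to noise across triplicate slides.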 The settings on record: small-molecule microarray, higher = more signal.
Assay [3] can be described thus: probe aCHRDL2 binding to arrayed compounds – biochemical, biotinylated probe, 635/667 nm fluorescence, primary screen (AID 1100). The settings on record: small-molecule microarray, higher = more signal.
Assay [4] can be described thus: change in splice reporter luminescence, either direction, cell-based, HEK293, spliceosome inhibition project, primary screen (AID 1101).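 Further: HEK293 cells carrying a splicing-competent luciferase reporter gene; test concentration not given here.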 The settings on record: HEK293 splicing luciferase reporter, 24 h, higher = more signal, called active from +8 up or from −8 down. A general note: In a reporter assay the amount or activity of a reporter protein is the signal.
Assay [5] has as its target Fibroblast growth factor 10 (Homo sapiens) (UniProt O15520). Put plainly: compounds binding fibroblast growth factor 10 – biochemical, small-molecule microarray, 635 nm fluorescence, primary screen (AID 1102). The settings on record: FGF10 binding, fluorescence 635 nm, higher = more signal.
In assay [6] the test system is glycogen synthase kinase-3 (GSK3A per assay name; protocol says GSK3B). Nature of the assay: compounds binding glycogen synthase kinase-3 – biochemical, small-molecule microarray, 635 nm fluorescence, GSK3A, primary screen (AID 1103). Further: the record names both GSK3A and GSK3B. The settings on record: fluorescence 635 nm, higher = more signal.
The target in assay [7] is Epidermal growth factor receptor (Homo sapiens) (UniProt P00533). Put plainly: compounds binding epidermal growth factor receptor – biochemical, small-molecule microarray, 635 nm fluorescence, primary screen (AID 1104).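 Further: score merges 667 nm emission intensity with spot signal to noise over triplicate slides.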 The note with it: EGFR binding, higher = more signal.
Assay [8] addresses Follistatin-related protein 3 (Homo sapiens) (UniProt O95633). Nature of the assay: compounds binding follistatin-related protein 3 – biochemical, small-molecule microarray, 635 nm fluorescence, primary screen (AID 1105).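 Further: score merges emission near 667 nm and signal to noise per printed spot across three slides.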 The settings on record: FSTL3 binding, higher = more signal.
The target of assay [9] is Dickkopf-related protein 1 (Homo sapiens) (UniProt O94907). Nature of the assay: small molecules binding DKK1 protein – biochemical, small-molecule microarray, 635 nm fluorescence scan, primary screen (AID 1106).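 Further: score merges emission near 667 nm with signal to noise over three replicate slides.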 The settings on record: higher = more signal.
The test system of assay [10] is Inhibin beta A chain (activin A). Put plainly: small molecules binding activin A – biochemical, small-molecule microarray, 635 nm fluorescence scan, primary screen (AID 1107).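 Further: mouse activin A protein probed at 4.33 µg/mL on printed slides; score merges bound-protein fluorescence near 667 nm with spot signal-to-noise.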 The note with it: INHBA, higher = more signal.
The subject of assay [11] is Human papillomavirus type 1a protein E7 (residues 44-93). Put plainly: small molecules binding HPV E7 44-93 – biochemical, small-molecule microarray, residues 44-93, 635 nm fluorescence, primary screen (AID 1108).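 Further: E7 fragment applied at 1 µg/mL in TBST for 1 h at 4 C; score combines spot fluorescence with its signal to noise ratio.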 The note with it: fluorescence 635 nm, higher = more signal.
The nature of assay [12]: hepatitis C replication reporter changes, two-sided – Huh7 cells, luciferase reporter, HCV replication inhibitor project, primary screen (AID 1109).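 Further: huh7 hepatoma cells harbouring a luciferase neomycin HCV replicon reporter; luciferase luminescence as measure of HCV replicon replication; test concentration not given here.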 The settings on record: Huh7 HCV replicon luciferase reporter, 48 h; higher = more signal.
In assay [13] the target is Left-right determination factor 2 (Homo sapiens) (UniProt O00292). Put plainly: small molecules binding LEFTY2 protein – biochemical, small-molecule microarray, 635 nm fluorescence scan, primary screen (AID 1110). The note with it: higher = more signal.
Assay [14] has as its target Calmodulin-1 (Homo sapiens) (UniProt P0DP23). Nature of the assay: small molecules binding calmodulin-1 with EGTA – biochemical, small-molecule microarray, Cy5-labelled CALM1, profiling panel (AID 1111).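 Further: labelled calmodulin applied in Tris saline Tween buffer holding calcium plus EGTA and DTT.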 The settings on record: Cy5-CALM1 binding fluorescence, higher = more signal.
For assay [15] the target is unchanged. Nature of the assay: small molecules binding Ca-loaded calmodulin-1 – biochemical, small-molecule microarray, Cy5-labelled CALM1, plus calcium, artefact control for SMM control-protein annotation, profiling panel (AID 1112).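 Further: score merges spot fluorescence with signal to noise from triplicate slides.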 The note with it: Cy5-CALM1 binding fluorescence, higher = more signal.
A short description of assay [16]: probe aWnt5a binding to arrayed compounds – biochemical, biotinylated probe, 635/667 nm fluorescence, primary screen (AID 1113).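 Further: score merges 667 nm fluorescence intensity with signal-to-noise per printed feature.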 The settings on record: small-molecule microarray, higher = more signal.
Assay [17] is described as follows: probe aShh binding to arrayed compounds – biochemical, biotinylated probe, 635/667 nm fluorescence, primary screen (AID 1114).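 Further: probe is biotin-labelled aShh protein from a stem cell growth factor screen; measures binding of labelled protein to compounds printed on the slide; score merges feature fluorescence at 667 nm with signal-to-noise.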 The settings on record: small-molecule microarray, higher = more signal.
A short description of assay [18]: probe aNog binding to arrayed compounds – biochemical, biotinylated probe, 635/667 nm fluorescence, primary screen (AID 1115).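 Further: probe is biotinylated aNog protein used at 0.15 µg/mL for 1 h at 4 C; z-score combines 667 nm fluorescence of each spot with its signal to noise.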 The note with it: small-molecule microarray, higher = more signal.
For assay [19], the target named is Torsin-1A-interacting protein 1 (Homo sapiens) (UniProt Q5JTV8). Put plainly: compound microarray binding of lysate hLAP1 – cell lysate, small-molecule microarray, COS7 lysate, 635/667 nm fluorescence, primary screen (AID 1116). The settings on record: 635 nm fluorescence, higher = more signal.
For assay [20], the target named is Alpha-bungarotoxin (Bungarus multicinctus) (UniProt P60615). Nature of the assay: compounds binding labelled alpha-BTX control protein – biochemical, small-molecule microarray, Alexa647 label, 635/667 nm fluorescence, artefact control for SMM control protein annotation, profiling panel (AID 1117). The settings on record: alpha-BTX-A647 binding fluorescence, higher = more signal.
Alpha-bungarotoxin (Bungarus multicinctus), sequence (P60615 whole entry, looked up): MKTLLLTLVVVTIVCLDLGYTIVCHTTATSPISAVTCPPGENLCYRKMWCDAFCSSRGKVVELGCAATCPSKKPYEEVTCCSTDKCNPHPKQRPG

Torsin-1A-interacting protein 1 (Homo sapiens), sequence (Q5JTV8 whole entry, looked up): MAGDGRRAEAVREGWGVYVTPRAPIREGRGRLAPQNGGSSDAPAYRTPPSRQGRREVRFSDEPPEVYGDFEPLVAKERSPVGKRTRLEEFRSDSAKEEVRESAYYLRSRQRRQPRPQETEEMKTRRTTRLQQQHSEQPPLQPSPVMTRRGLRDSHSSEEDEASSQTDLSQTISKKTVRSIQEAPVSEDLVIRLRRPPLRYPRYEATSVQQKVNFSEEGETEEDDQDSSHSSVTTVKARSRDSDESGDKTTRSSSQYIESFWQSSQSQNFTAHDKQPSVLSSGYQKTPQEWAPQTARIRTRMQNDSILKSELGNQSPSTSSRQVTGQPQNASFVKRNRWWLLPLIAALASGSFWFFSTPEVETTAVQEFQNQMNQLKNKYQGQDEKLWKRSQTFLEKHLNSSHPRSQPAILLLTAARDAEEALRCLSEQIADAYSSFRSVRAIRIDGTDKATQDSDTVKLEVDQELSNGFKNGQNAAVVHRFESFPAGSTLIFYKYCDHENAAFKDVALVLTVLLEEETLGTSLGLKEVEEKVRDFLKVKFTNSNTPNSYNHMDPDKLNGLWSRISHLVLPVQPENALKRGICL
Dickkopf-related protein 1 (Homo sapiens), sequence (O94907 whole entry, looked up): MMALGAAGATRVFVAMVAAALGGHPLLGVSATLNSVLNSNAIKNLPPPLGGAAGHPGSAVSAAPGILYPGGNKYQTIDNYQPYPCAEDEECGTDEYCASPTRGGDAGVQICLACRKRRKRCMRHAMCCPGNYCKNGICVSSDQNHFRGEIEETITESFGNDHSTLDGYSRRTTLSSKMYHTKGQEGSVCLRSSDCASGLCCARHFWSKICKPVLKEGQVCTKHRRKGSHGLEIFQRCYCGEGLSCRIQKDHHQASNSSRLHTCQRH
Fibroblast growth factor 10 (Homo sapiens), sequence (O15520 whole entry, looked up): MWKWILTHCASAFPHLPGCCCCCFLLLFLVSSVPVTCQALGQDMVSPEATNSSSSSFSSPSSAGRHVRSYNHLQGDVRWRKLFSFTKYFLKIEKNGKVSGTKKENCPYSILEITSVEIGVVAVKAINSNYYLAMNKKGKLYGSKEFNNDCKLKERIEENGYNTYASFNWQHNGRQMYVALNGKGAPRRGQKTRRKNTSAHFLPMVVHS
Epidermal growth factor receptor (Homo sapiens), sequence (P00533 whole entry, looked up): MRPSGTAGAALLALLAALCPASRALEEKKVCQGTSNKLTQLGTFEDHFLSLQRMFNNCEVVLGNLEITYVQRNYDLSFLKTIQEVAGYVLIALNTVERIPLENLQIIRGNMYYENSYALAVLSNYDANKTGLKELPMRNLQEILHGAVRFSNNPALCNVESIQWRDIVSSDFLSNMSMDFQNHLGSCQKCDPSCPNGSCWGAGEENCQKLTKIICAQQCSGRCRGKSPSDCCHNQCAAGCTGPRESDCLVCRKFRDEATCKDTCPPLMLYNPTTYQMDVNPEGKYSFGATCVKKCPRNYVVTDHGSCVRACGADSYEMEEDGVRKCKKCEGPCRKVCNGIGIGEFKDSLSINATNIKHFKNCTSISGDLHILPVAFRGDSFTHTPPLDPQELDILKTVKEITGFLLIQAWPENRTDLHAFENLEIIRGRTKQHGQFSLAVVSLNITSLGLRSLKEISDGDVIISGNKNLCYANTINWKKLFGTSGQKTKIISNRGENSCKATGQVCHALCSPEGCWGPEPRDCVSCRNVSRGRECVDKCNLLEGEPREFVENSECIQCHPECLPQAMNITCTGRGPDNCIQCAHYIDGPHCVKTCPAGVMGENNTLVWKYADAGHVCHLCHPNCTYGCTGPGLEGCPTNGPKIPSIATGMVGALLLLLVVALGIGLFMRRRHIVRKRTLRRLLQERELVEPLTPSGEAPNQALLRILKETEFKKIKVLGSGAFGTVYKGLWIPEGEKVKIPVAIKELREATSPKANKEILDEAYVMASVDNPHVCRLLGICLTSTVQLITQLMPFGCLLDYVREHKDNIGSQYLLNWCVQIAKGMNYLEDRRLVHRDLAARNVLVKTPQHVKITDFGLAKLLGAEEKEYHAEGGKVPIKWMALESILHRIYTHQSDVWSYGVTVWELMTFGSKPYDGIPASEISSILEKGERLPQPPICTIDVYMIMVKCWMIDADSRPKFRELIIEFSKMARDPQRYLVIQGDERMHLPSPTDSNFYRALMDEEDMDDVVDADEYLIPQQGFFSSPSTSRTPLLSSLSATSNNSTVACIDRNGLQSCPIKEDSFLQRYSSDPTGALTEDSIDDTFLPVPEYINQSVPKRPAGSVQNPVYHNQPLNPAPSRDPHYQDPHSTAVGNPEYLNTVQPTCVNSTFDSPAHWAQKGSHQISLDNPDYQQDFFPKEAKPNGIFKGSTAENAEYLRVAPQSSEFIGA
Follistatin-related protein 3 (Homo sapiens), sequence (O95633 whole entry, looked up): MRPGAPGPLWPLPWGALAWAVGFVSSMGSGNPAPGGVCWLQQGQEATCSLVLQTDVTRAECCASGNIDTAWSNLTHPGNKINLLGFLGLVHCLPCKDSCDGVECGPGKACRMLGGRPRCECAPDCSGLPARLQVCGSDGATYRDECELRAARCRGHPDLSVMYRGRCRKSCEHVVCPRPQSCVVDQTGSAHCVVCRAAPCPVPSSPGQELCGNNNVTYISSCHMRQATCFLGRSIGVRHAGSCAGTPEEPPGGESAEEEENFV
Left-right determination factor 2 (Homo sapiens), sequence (O00292 whole entry, looked up): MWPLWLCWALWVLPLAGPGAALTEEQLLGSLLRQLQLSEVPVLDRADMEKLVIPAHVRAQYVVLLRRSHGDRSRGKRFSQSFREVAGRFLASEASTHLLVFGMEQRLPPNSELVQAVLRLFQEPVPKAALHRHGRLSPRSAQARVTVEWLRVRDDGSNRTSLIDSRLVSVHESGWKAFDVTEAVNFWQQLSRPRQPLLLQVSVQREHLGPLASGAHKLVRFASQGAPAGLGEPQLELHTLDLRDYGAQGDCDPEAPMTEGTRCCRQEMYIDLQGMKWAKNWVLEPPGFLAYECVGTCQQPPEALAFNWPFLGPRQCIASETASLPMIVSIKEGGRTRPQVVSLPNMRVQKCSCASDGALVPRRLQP

`O=C1[C@@H]2[C@@H](CC(COc3ccccc3)=C([C@H](O)CCc3ccccc3)[C@@H]2CO)C(=O)N1Cc1ccccc1`: the composite z-score in assay [1] was 0.764; in assay [2], -0.0833; in assay [3], -0.264; in assay [5] it was 0.408; in assay [6] it was -0.0949; in [7] it was 0.256. The composite z-score in [8] was 0.679; in assay [9] it was 0.286; in [10], 0.343; in assay [11], 0.778; in assay [13], 0.399; in assay [14] it was 0.615. For the same compound, the composite z-score in assay [15] is -0.346; in assay [16], -0.1; in assay [17] it was -0.0553; in assay [18], -0.172; in [19] it was 0.47; in assay [20], 0.495. Further, the z-score in [4] is 0.187 (inactive); in [12] it was -2.21.

As for `CCCC[C@H]1C[C@@H]1[C@@H]1N(C(C)=O)[C@H](c2cccc(OC)c2)CC12CC2`, the composite z-score in [1] is -0.497; in assay [2], 0.692; in [3], 0.878; in [5], 0.0847; in assay [6] it was 0.114; in assay [7], -0.0128. In addition, the composite z-score was 0 in assay [8]; -0.556 in assay [9]; 0.596 in [10]; -0.223 in assay [11]; -0.305 in [13]; 1.03 in [14]. Also, the composite z-score in assay [15] was 0.878; in [16] it was -0.0276; in assay [17] it was 0.0278; in [18], -0.643; in assay [19], 0.632; in assay [20], 0.154. Further, the z-score in assay [4] was -1.86 (inactive); in [12], -0.103.

Regarding `CC1CC/C=C\[C@H]2OC34C=CCN(c5ccc(Cl)cc5)C(=O)[C@H]3N(CCCCCCO)C(=O)[C@]4(C)C2C(=O)O1` (stereo not given in full), the composite z-score in [1] is 0.597; in assay [2], -0.13; in [3], 0.747; in assay [5], -0.533; in assay [6] it was -0.594; in assay [7] it was -0.726. Moreover, the composite z-score in assay [8] was -0.931; in [9] it was -1.43; in [10], 0.0845; in [11], 0.0258; in [13], -1.56; in assay [14], -0.249. Also, the composite z-score in [15] was 0.864; in [16], -0.262; in [17], -0.138; in assay [18], 0.0112; in assay [19] it was -0.377; in assay [20] it was -0.856. Besides, the z-score in assay [4] is 0.104 (inactive); in [12], -0.0973.

For `CC1CC/C=C\[C@H]2OC34C=CCN(Cc5ccccc5)C(=O)[C@H]3N(CCCCCCO)C(=O)[C@@H]4C2C(=O)O1` (stereo not given in full), the composite z-score in assay [1] was 0.954; in [2], -0.0995; in assay [3] it was 0.705; in assay [5], -0.965; in assay [6] it was -0.587; in assay [7], -1.28. The composite z-score is -1.01 in [8]; -1.49 in assay [9]; 0.0203 in assay [10]; -0.504 in [11]; -1.26 in assay [13]; 0.284 in assay [14]. Besides, the composite z-score was 0.636 in assay [15]; -0.12 in [16]; -0.0146 in [17]; -0.0007 in [18]; 2.32 in [19]; -1.2 in assay [20]. Besides, the z-score in [4] was 0.0368 (inactive); in assay [12], -0.117.

Consider `O=C(N1CCOCC1)[C@@]1(Cc2ccccc2)COC(c2ccc(OCCCO)cc2)=N1`, for which the composite z-score in [1] was 0.666; in assay [2], 1.23; in [3], 0.84; in assay [5] it was 0.132; in [6], 0.983; in assay [7], -0.309. In addition, the composite z-score in assay [8] was -0.65; in assay [9], -0.161; in assay [10], 0.573; in assay [11], 1.44; in [13], -0.571; in assay [14], 1.16. In addition, the composite z-score in [15] is 0.83; in assay [16] it was -0.0161; in assay [17], -0.288; in assay [18], -0.221; in [19], 1.38; in assay [20] it was 2.35. Also, the values for the z-score in assay [4] and in [12] were -0.694 (inactive) and -1.95, respectively.

As to `COc1ccc([Si](C)(C)[C@H]2[C@H](CCO)O[C@@]3(C(=O)N(Cc4cccc(N5C(=O)c6ccccc6Oc6ccccc65)c4)c4ccccc43)[C@@H]2C)cc1`, the composite z-score in [1] was 0.742; in [2] it was -0.109; in assay [3], -0.236; in assay [5], 0.396; in assay [6], -0.479; in assay [7], 0.111. The composite z-score in assay [8] was -0.628; in assay [9], -0.0781; in assay [10], 0.212; in assay [11], 0.72; in assay [13], -0.296; in assay [14], 0.29. Also, the composite z-score in assay [15] is 0.53; in assay [16], -0.091; in assay [17], -0.262; in assay [18], -0.0816; in [19], 0.449; in assay [20] it was 0.71. Besides, the z-score in [4] was -1.93 (inactive); in assay [12], -4.89.
